# Screening data: PubChem, National Center for Advancing Translational Sciences (NCATS)
# gsp antagonist – antagonizes gsp, the McCune-Albright syndrome mutation; gsp-mutant cells, cAMP HTRF, 30 min; Potency, µM (highest dose often 76.9 µM), most hits filed as inhibitors; 340,000 tested, 0.4% active; calls by dose curve; cell line not stated here;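 note: intracellular cAMP measured with PDE inhibitor Ro 20-1724 present during compound exposure; nearly all actives have a fitted effect of over 65% in size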
#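 Cells, 2000/well, grown 16–24 h in DMEM 10% FBS with 0.5 mg/ml G418, then compounds plus […] (300 uM addition stock), 30 min at 37C. cAMP read by HTRF (cAMP-d2 and anti-cAMP antibody-K in lysis buffer) after 30 min RT.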
# RXFP1 antagonist – blocks the human relaxin receptor RXFP1; activity change, negative = inhibition, % at 57.5 µM; 350,000 tested, 0.59% active; Q9HBX9; HEK293-RXFP1, relaxin-stimulated cAMP HTRF, 30 min; stronger effect = lower value;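 active = activity change of -60% or lower, but not beyond a set lower limit; inconclusive = change between -60% and -40%, or beyond the set limit; inactive = change above -40%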
# Target sequence (Q9HBX9 whole entry, looked up): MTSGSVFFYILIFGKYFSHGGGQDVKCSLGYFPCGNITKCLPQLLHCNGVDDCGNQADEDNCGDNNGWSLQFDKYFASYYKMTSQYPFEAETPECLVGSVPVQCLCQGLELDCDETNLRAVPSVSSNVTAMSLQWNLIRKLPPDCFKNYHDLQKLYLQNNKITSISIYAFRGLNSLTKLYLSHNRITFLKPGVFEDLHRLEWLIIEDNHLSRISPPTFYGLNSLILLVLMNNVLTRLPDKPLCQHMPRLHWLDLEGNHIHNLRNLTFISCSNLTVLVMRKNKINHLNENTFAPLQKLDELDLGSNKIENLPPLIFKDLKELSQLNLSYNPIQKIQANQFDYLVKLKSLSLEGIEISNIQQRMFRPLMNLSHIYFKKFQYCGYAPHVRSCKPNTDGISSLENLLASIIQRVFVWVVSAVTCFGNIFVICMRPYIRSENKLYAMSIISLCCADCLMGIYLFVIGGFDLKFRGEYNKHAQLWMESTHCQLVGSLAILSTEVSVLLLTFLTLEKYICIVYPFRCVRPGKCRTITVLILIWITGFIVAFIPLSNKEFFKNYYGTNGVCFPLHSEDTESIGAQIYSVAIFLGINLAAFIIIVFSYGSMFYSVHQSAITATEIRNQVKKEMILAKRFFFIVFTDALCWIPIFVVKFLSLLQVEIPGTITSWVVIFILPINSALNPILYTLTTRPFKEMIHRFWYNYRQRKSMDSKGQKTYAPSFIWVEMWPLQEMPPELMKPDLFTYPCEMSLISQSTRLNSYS
# p53 reactivator – restores transcriptional activity of mutant p53; H1299 p53-A138V BP100-luciferase reporter, luminescence, 24 h; 320,000 tested, 0.063% active; Potency, µM (highest dose often 92.2 µM), usual class: activators; note: nearly all actives have a fitted effect of over 45% in size
#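 H1299 (p53-null), stable ts p53-A138V + BP100-Luc; 1000 cells/well, Opti-MEM/10% FBS; cpd 4 pt, 1:5; 24 h, 37 deg C, 5% CO2; detection reagent 10 min RT; luminescence.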
# gsp ag – gsp mutant agonism | gsp mutant cells, cAMP HTRF, 30 min | Potency, µM (doses to about 76.9 µM), actives largely listed as activators | AID 624287 | 340,000 tested, 0.13% active; active = well fitted activation curve with a large enough effect; inconclusive = small, poorly fitted or top-dose-only effect, or another doubt; inactive = no such curve, though single readings can be large or run the other way; cell line not stated here;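 note: phosphodiesterase inhibitor Ro 20-1724 added with compounds to block cAMP breakdown; nearly all actives have a fitted effect of over 60% in size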
#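 Cells stably selected in G418 were plated at 2000/well, grown 16-24 hr, then given compounds in DMSO with the PDE inhibitor […] (300 uM solution added) for 30 min at 37C; cAMP was read by HTRF.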
# Tb PFK inh – T. brucei PFK enzyme inhibition; T. brucei PFK, ADP-Glo luminescence; O15648; Potency, µM (doses to about 57.5 µM), actives largely listed as inhibitors; 330,000 tested, 0.17% active; note: nearly all actives have a fitted effect of over 60% in size
#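 Activity is normalized to no-enzyme wells (full inhibition) and 1.25 nM enzyme wells (no inhibition). Reaction: 0.5 mM F6P, 0.1 mM ATP, 45 min RT, ADP-Glo luminescence; concentration-response curves fitted and classed by quality.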
# RXFP1 ag – RXFP1 (human) receptor agonism; 370,000 tested, 0.3% active; HEK293T-RXFP1 cAMP TR-FRET, 30 min; response scale: percent of porcine relaxin response, buffer zero; AID 2676; Potency, µM (top dose mostly 57.5 µM), actives largely listed as activators; Q9HBX9; note: nearly all actives have a fitted effect of over 60% in size
#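 cAMP rise read by TR-FRET after 30 min, 37C compound exposure (up to 58 uM) in RXFP1-transfected HEK293 cells with Ro 20174 present. EC50 from Hill-equation fits, with 29 nM porcine relaxin as 100% and buffer as basal.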
# Numbers stand for hits; – = inactive; ? = inconclusive; · = not tested or not shown; [ ] = dose if it differs, or a comment. Compounds with a hit are over-represented: about 1.1% of the library has one in this group of screens. Unless noted, calls come from the whole dose curve; as a rule, active = well fitted curve in the direction sought with a large enough effect; inconclusive = small, poorly fitted or top-dose-only effect, or another doubt; inactive = no such curve, though single readings can be large; an effect the other way counts as inactive or inconclusive.
SMILES,gsp antagonist,RXFP1 antagonist,p53 reactivator,gsp ag,Tb PFK inh,RXFP1 ag
COc1ccc(CCNC(=O)c2ccc(-c3ccc([N+](=O)[O-])cc3)o2)cc1OC,31.6µM,–,–,–,–,–
O=C(Nc1ccc2snnc2c1)Nc1cccc2ccccc12,50.1µM,–,–,–,–,–
Cc1ccc(C(=O)NC(=S)Nc2nc(-c3cccc([N+](=O)[O-])c3)cs2)c(Cl)c1,–,-89,–,–[15.4 µM],–,–
CCCn1c(SCC(=O)N2CCc3ccccc3C2)nc2c1c(=O)n(C)c(=O)n2C,–,–,–,31.6µM,–,?
CCOC(=O)c1sc2nc(NC(=O)C3CC3)sc2c1C,–,–,–,–,–,–
Cc1ccc(-n2c(Cl)c(Cl)nc(Cl)c2=O)cc1,–,-103,–,–[15.4 µM],?,–
O=C(CSc1nnc2[nH]c(=O)cc(-c3ccccc3)n12)Nc1ccccc1C(F)(F)F,·,–,·,·,·,–
N#Cc1c2n(c3c(N)ncnc13)CCCCC2,–,–,–,–[15.4 µM],–,17.8µM
CCOC(=O)C(=CNc1cc(C)ccc1C)C(=O)OCC,35µM,–,–,–,–,–
Cc1ccc(S(=O)(=O)N2CCN(C(=O)COC(=O)COc3ccc(Cl)cc3C)CC2)c(C)c1,–,–,·,?,·,·
O=c1ccc(=O)n(-c2ccccc2)[nH]1,–,–,–,–[15.4 µM],–,–
COC(=O)c1cc2c(=O)c3ccccc3oc2nc1C,–,–,–,–[15.4 µM],–,–
COC(=O)c1ccc2c(=O)n(-c3ccccc3)c(=S)[nH]c2c1,–,-98.7,–,–,–,–
COc1ccc(-c2csc(NC(=O)CSc3n[nH]c(C)n3)n2)cc1,35.5µM,–,–,–,–,–
CCOc1ccccc1NC(=O)c1nc(S(=O)(=O)Cc2cccc(C)c2)ncc1Cl,–,–,–,?,–,–
CC(OC(=O)/C(C#N)=C/c1ccc(N(C)C)cc1)C(=O)N(C)c1ccccc1 (stereo unspecified),25µM,–,–,–,–,–
CCOC(=O)N1CCN(C(=O)CCCN2C(=O)CSc3nc(C)cc(C)c32)CC1,50.1µM,–,–,–,–,–
O=C(Nc1ccc2nc(SCC(=O)N3CCOCC3)sc2c1)c1cccc(Cl)c1,·,-82,·,·,·,–
COc1ccc(NC(=O)c2ccc(-c3ccc(C(C)=O)cc3)o2)cn1,–,–,?,–,–,–
CCOc1cc(/C=C(\C#N)C(=O)Nc2ccccc2C(=O)O)ccc1OC(=O)c1ccc(C)cc1,–,–,?,?,–,–
O=[N+]([O-])c1cccc(S(=O)(=O)Nc2ccc(-c3ccc(N4CCCC4)nn3)cc2)c1,–,-71.0,–,–[15.4 µM],–,–
O=C(Nc1ccc(N2CCOCC2)cc1)C1=NN(c2ccccc2)C(=O)CC1,–,–,–,–,–,–
CCOc1ccc(CCNC(=O)COC(=O)c2nccnc2N)cc1OCC,–,–,–,–[15.4 µM],–,–
Cc1[nH]n(-c2ncc(-c3ccc(Cl)cc3)s2)c(=O)c1C(c1ccc(Cl)cc1)C(C#N)C#N (stereo unspecified),–,-87.8,?,–[15.4 µM],–,–
COCCN(CCOC)c1nc(-c2ccc(Cl)cc2)nc2ccccc12,?,–,·,–,–,–
SMILES,gsp antagonist,RXFP1 antagonist,p53 reactivator,gsp ag,Tb PFK inh,RXFP1 ag
CC(C)C1(c2ccsc2)NC(=O)NC1=O (stereo unspecified),–,–,·,–,·,·
CCOC(=O)C1Nc2ccc(C(=O)O)cc2C2C=CCC12 (stereo unspecified),–,–,–,–,–,–
CCOC(=O)Cc1csc(NC(=O)COc2ccc(C)c(C)c2)n1,–,–,–,–,–,–
CC(C)(C)c1cc(=O)[nH]c(SCc2ccccc2Cl)n1,–,-74,–,–[15.4 µM],–,–
CC(=O)C1CCC2C3CC=C4CC(SC(=N)N)CCC4(C)C3CCC12C (stereo unspecified),–,-105,·,–,·,·
Cc1cc(C)c2sc(N(CCCN(C)C)C(=O)COc3ccc(Cl)cc3)nc2c1,–,-71.7,–,–[15.4 µM],–,–
O=C(CSc1ncnc2sccc12)N1CCCCC1,–,–,?,–,–,·
Cn1c(CN2CCOCC2)nc2cc(NC(=O)c3ccccc3[N+](=O)[O-])ccc21,·,–,·,·,·,–
Cc1ccc(-c2cc(-c3ccccc3)[nH]c(=S)c2C#N)cc1,–,–,–,?,–,–
CC(=O)N1CCN(Cc2nc3cc(NS(C)(=O)=O)ccc3n2C)CC1,–,–,–,–,–,–
CC(c1ccccc1)N1C(=O)c2ccc(C(=O)Nc3ccc(Br)cc3C(=O)O)cc2C1=O (stereo unspecified),35µM,–,–,–,–,–
CC(C)CC(C(=O)Nn1cnnc1)N1C(=O)c2ccccc2C1=O (stereo unspecified),–,–,–,–,–,–
Cc1cccc(C)c1Nc1c(-c2ccc(O)cc2)nc2sccn12,·,·,·,·,·,–
O=S(=O)(/N=S1\CC=CCN1S(=O)(=O)c1ccccc1)c1ccccc1 (stereo unspecified),50.1µM,-109.7,·,–,·,·
Cc1nc2ccccc2c2c1CC(C)S2 (stereo unspecified),–,–,–,8.91µM,–,–
COc1cc(C(=O)Nc2nnc(C3=COCCO3)o2)cc(OC)c1OC,–,–,–,–[15.4 µM],–,–
S=c1[nH]nc(-c2cccnc2)n1/N=C/c1ccc(Br)s1,?,–,–,–[15.4 µM],–,–
Cc1cccc(C)c1N1CCN(S(=O)(=O)c2ccccc2)CC1,–,–,–,–,–,–
COc1ccc(S(=O)(=O)Nc2cccc(-c3ccc(N4CCCCCC4)nn3)c2)cc1OC,25.1µM,–,?,–,–,–
COc1ccc(C(=O)NCCC(=O)NCc2cc(=O)n(C)c(=O)n2C)cc1,–,–,–,–,–,–
CCOc1ccc(/C=N/NC(=O)NC23CC4CC(CC(C4)C2)C3)cc1O,–,–,–,?,–,–
Cc1nc2c(cnn2-c2ccccc2Cl)c(=O)n1-c1ccc(N2CCC(C)CC2)cc1,35.5µM,–,–,–,–,–
COc1ccc(CC(=O)NNS(=O)(=O)c2ccc([N+](=O)[O-])cc2)cc1OC,–,-84.0,–,–,–,–
Cn1c(=O)cc(SCC(=O)NCCCN2CCOCC2)c2ccc(Cl)cc21,–,–,–,28.2µM,–,–
CC(=O)OCC(=O)C1CCC2C3CC=C4CC(O)CCC4(C)C3CCC12C (stereo unspecified),–,·,–,·,–,–
COc1cc(NS(=O)(=O)c2cc3[nH]c(=O)c(=O)[nH]c3cc2C)cc(OC)c1OC,–,–,–,–,–,–
O=C1/C(=C\c2ccco2)CCC/C1=C\c1ccco1,–,–,25µM,–,?,–
